Assay outcomes as filed in PubChem.
Sfp inh = qHTS Assay for Inhibitors of Bacillus subtilis Sfp phosphopantetheinyl transferase (PPTase). Biochemical Sfp PPTase activity, qHTS. Potency, µM, for inactives: largest response in the series, negative = inhibition, most hits filed as inhibitors. 310,000 tested, 3.5% active. AID 1490, 2009;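 further: the enzyme is Sfp with the accession as filed and its product quenches rhodamine fluorescence; 0% = enzyme reaction without inhibitor and -100% = no enzyme wells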
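With Hepes-Na pH 7.6 buffer containing 10 mM MgCl2, Sfp (15 nM) modified BHQ-2-YbbR (12.5 uM) using rhodamine-CoA (5 uM). Two reads 30 minutes apart at 525/598 nm yielded each well's rate.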
PLK1 PBD inh = qHTS for Inhibitors of PLK1-PDB (polo-like kinase 1 - polo-box domain): Primary Screen | Plk1 PBD binding of FITC phosphopeptide, fluorescence polarization | Potency, µM, inactives show max response, negative = inhibition, usual class: inhibitors | 360,000 tested, 2.8% active | AID 720504, 2013; further: series mostly up to about 57 µM; nearly all actives have a fitted effect of over 65% in size
VP16 counter = VP16 counterscreen qHTS for inhibitors of ROR gamma transcriptional activity; Drosophila S2 Gal4-VP16 UAS-luciferase, luminescence, 20 h; Potency, µM (top dose mostly 53.6 µM), for inactives: top-dose activity, negative = inhibition, usual class: inhibitors; 310,000 tested, 3.5% active; AID 2546, 2010;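 further: Gal4-VP16 expression switched on by copper sulfate through the metallothionein promoter; nearly all actives have a fitted effect of over 50% in size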
RORg inh = qHTS for inhibitors of ROR gamma transcriptional activity | Potency, µM (doses to about 53.6 µM), inactives show top-dose activity change, negative = inhibition, actives largely listed as inhibitors | 310,000 tested, 5.4% active | Drosophila S2 Gal4-RORgamma UAS-luciferase reporter, 20 h | AID 2551, 2010 | Nuclear receptor ROR-gamma (Mus musculus), P51450; further: nearly all actives have a fitted effect of over 60% in size
Target sequence (P51450 whole entry, looked up, the tested form may be a part): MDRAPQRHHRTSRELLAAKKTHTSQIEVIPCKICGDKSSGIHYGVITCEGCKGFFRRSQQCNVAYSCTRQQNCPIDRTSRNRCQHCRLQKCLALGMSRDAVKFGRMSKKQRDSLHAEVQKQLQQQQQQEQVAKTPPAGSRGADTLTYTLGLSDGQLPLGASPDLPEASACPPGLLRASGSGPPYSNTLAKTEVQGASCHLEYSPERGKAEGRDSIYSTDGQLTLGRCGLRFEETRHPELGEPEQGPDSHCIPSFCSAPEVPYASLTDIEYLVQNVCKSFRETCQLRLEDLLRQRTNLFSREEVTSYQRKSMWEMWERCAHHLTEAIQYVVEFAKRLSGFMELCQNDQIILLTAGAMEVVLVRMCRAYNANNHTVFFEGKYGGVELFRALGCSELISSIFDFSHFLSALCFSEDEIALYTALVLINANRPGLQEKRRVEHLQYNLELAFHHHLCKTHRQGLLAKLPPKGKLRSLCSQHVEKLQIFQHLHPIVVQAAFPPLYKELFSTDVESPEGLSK
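Luminescence from a UAS-regulated Photinus luciferase reporter in stably transfected Drosophila Schneider cells is measured; decreased signal marks ROR gamma inhibition. Fusion expression is induced by 700 uM copper sulfate for 20 hr.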
ALDH1A1 inh = qHTS Assay for Inhibitors of Aldehyde Dehydrogenase 1 (ALDH1A1); Aldehyde dehydrogenase 1A1 (Homo sapiens), P00352; Purified ALDH1A1, NADH fluorescence, propionaldehyde substrate; Potency, µM (top dose mostly 75.3 µM), inactives show top-dose activity, negative = inhibition, usual class: inhibitors; 220,000 tested, 7.3% active; active means well fitted inhibition curve with a large enough effect, not every such curve was filed as active; inconclusive means small, poorly fitted or top-dose-only effect, or another doubt; inactive means no such curve, though single readings can be large or run the other way;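 further: plate controls were no enzyme wells and a reference inhibitor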
* hit, by the source's call; ? = inconclusive; . = no result shown; [ ] = dose if it differs, or a comment. Compounds with a hit are over-represented: about 12% of the library has one in this group of screens. Unless noted, the call rests on the fitted dose curve; in most records, active means well fitted curve in the direction sought with a large enough effect; inconclusive means small, poorly fitted or top-dose-only effect, or another doubt; inactive means no such curve, though single readings can be large; an effect the other way counts as inactive or inconclusive. Unless noted, on the % scale 0 is the no-effect control and ±100 the full control effect; potency means the concentration at half of the fitted maximal effect.

SMILES	Sfp inh	PLK1 PBD inh	VP16 counter	RORg inh	ALDH1A1 inh
Cn1nc(C(C)(C)C)cc1C(=O)N1CCCC(c2cc(C(=O)NCc3ccccc3)no2)C1 (configuration not stated)	.	-5%	.	.	.
O=[N+]([O-])c1cc([N+](=O)[O-])c(Oc2ccc(Cl)c3cccnc23)cc1NN1CCCCC1	-4%	-7%	?	6.3µM*	.
CC(=O)OC1C=C[C@]2(C)C(CC(OC(C)=O)[C@@]3(C)C4=CC(=O)OC(c5ccoc5)[C@]4(C)CCC23)C1(C)C (some centres not stated)	-18%	.	-1%	-28%	2%
O=C(N/N=C\c1ccc(F)cc1)c1csnn1	1.4µM*	-4%	22%	15%	4%
O=C(Nc1ccc2nn(-c3ccccc3)nc2c1)c1ccco1	2%	-10%	0%	?	1%
O=C(NCc1ccc(F)cc1)c1cc(C2CCCN(C(=O)C3CCCCC3)C2)on1 (configuration not stated)	.	7%	.	.	.
CN(Cc1cc(C(C)(C)C)cc(Br)c1O)Cc1cc(C(C)(C)C)cc(Br)c1O	.	.	.	.	-9%[13.5 µM]
Cn1c(=O)c2[nH]c(-c3ccccc3Cl)c(O)c2n(C)c1=O	?	-11%	-2%	13%	-8%
Nc1cc(Cl)ccc1Oc1ccccc1	18%	-4%	-4%	19%	5%
O=C1ON=C(c2ccc(Cl)cc2)/C1=C/c1ccc(O)cc1	22µM*	0.47µM*	?	-103%	13µM*
CN(CC(=O)Nc1ccc(Cl)cc1)CC(=O)Nc1sc2c(c1C(N)=O)CCC2	.	3%	.	.	.
CN(CCC#N)S(=O)(=O)c1ccc2[nH]cc(C(=O)NCCc3ccccc3)c(=O)c2c1	8%	-4%	-1%	30%	25µM*
CCCCCCCCCCCCCCCC(=O)OC(C)C	22%	.	-5%	-17%[10 µM]	.
O=C(CCl)NC(=O)NC12CC3CC(CC(C3)C1)C2	5%	-15%	?	?	7.9µM*
CCOc1ccc(C(=O)CN2CCN(S(=O)(=O)c3ccc(OC)cc3)CC2)cc1	8%	-8%	.	41%[0.365 µM]	20µM*
CCCCCCCCn1ccc(=N)cc1	-1%	-6%	7.1µM*	?	.
CC(C)CCNC(=O)CSc1nc2ccccc2s1	-13%	?	-1%	-15%	18µM*
COC(CNC(=O)[C@H](Cc1ccccc1)N1Cc2ccccc2C1=O)OC	3%	3%	3%	33%	.
COc1ccc([C@H]2N[C@]3(CCCN(Cc4ccc(C)cc4)C3=O)[C@H]3C(=O)N(Cc4ccccc4)C(=O)[C@@H]23)cc1	.	-13%	.	.	.
COC(=O)COn1c(-n2nc(C)cc2C)nc2ccccc2c1=O	7%	-6%	8.9µM*	4µM*	4%
Cn1c(=O)n(C)c2cc(NS(=O)(=O)c3ccc(C(C)(C)C)cc3)ccc21	-10%	-9%	?	?	0.56µM*
COc1cccc(C(=O)CN(C(=O)c2ccc(Cl)c(Cl)c2)N2C(=O)c3ccccc3C2=O)c1	16%	-23%	-12%	16%	14µM*
CCOC(=O)c1c(-c2ccc(C)o2)csc1NC(=S)NC(=O)c1ccccc1Br	3.5µM*	-16%	10µM*	7.9µM*	-14%
CC1(C)Cc2c(C#N)c(N)n(-c3ccccc3)c(=S)c2CO1	12%	11µM*	3%	8%	.
Cc1onc(-c2ccccc2)c1C(=O)NNC(=S)NC(=O)/C=C/c1ccccc1	33%	-20%	?	5.6µM*	4%
SMILES	Sfp inh	PLK1 PBD inh	VP16 counter	RORg inh	ALDH1A1 inh
COC(=O)c1ccc(CSc2cc(C)c3cc(C)cc(C)c3n2)o1	14µM*	-13%	-6%	-8%	13µM*
CC(C)c1ccccc1NC(=O)Nc1nnc([C@H]2C[C@H](O)[C@@H](CO)O2)s1	.	-8%	.	.	.
O=C(c1ccco1)N1C(=O)c2cccc3cccc1c23	9%	5.3µM*	10%	-8%	?
C(=N\Nc1nc(-c2ccccc2)cs1)/c1ccco1	?	-16%	?	?	-5%
Cc1ccc(-c2csc(N/N=C/c3ccco3)n2)cc1	89µM*	-6%	6%	-45%	-8%
COC(=O)C1NN=C(C(=O)c2ccc(Cl)cc2)C1c1ccc(OC)cc1 (configuration not stated)	0%	4%	5%	?	25µM*
COc1cc(/C=N/NC(=O)c2nonc2C)ccc1O	13%	6%	1%	12%	-3%
O=C(NC(=S)Nc1ccccc1Br)c1ccc2c(c1)OCO2	-1%	-6%	8.9µM*	4.5µM*	.
CN(C(=O)CC1C(=O)NCCN1Cc1ccccc1C(F)(F)F)C1CCOCC1 (configuration not stated)	12%	11µM*	5%	9%	.
COC(=O)c1c(N)n(-c2ccc(N3CCOCC3)cc2)c2nc3ccccc3nc12	-12%	.	9%	?	18µM*
CCCc1cc(C(=O)NNC(=S)NCC2CCCO2)cs1 (configuration not stated)	7%	-6%	-20%	-7%	-3%
COC(=O)c1ccc2c(=O)n(-c3ccc(OC)cc3)c(=S)[nH]c2c1	-4%	6%	5.6µM*	2.8µM*	?
CCCCCCCCCC(=O)OCC(CO)OC(=O)CCCCCCCCC (configuration not stated)	-5%	.	-4%	-3%	1%
Oc1cc(O)c2c(c1)O[C@H](c1ccc(O)c(O)c1)[C@@H](O)C2	-18%	-7%	3%	5%	?
CC(C)CO/N=C1/C[C@@H](O)[C@@H](O)[C@@H]2[C@@H]3C(=O)N(C4CCCCC4)C(=O)[C@H]3CC[C@H]12	6%	.	7%[10 µM]	12%[10 µM]	-2%[13.5 µM]
CC(=O)Nc1ccc(S(=O)(=O)N(CC(=O)NCC2CCCO2)Cc2ccccc2Cl)cc1 (configuration not stated)	.	1%	.	.	.
Cc1ccc2cc(/C=C(\C#N)C(N)=O)c(N3CCCCC3)nc2c1	-3%	24%	-1%	-42%	11µM*
COc1cc(C(=O)Nc2ccc(OCC(=O)N3CCOCC3)cc2C)cc(OC)c1OC	17%	-6%	10%	-8%	.
COC(=O)c1ccc(C(=O)O)nc1	79µM*	-8%	-1%	4%	.
CCOC(=O)/C(C)=N/NC(C)=O	-2%	.	9%	-11%	-1%
Cc1ccc(-n2c(SCC(N)=O)nc3c(oc4ccccc43)c2=O)cc1	4%	-16%	-6%	-35%	.
